# Experimental data from paper PMC5540273 (PLoS ONE, 2017).
# Key:
# Conditions in all cases: concentration: 1 μM, replicates: in singlicate; n = 1
# [1] = tested on: T1, IKK-alpha
# T1 construct: gene CHUK
# [2] = tested on: T2, IKK-beta
# T2 construct: gene IKBKB
# [3] = tested on: T3, IKK-epsilon
# T3 construct: gene IKBKE
# [4] = tested on: INSRR
# [5] = tested on: INSR
# [6] = tested on: IRAK1
# [7] = tested on: IRAK3
# [8] = tested on: IRAK4
# [9] = tested on: ITK
# [10] = tested on: JAK1(JH1domain-catalytic)
# 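Note: KINOMEscan kinase panel screen.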
SMILES,%Inh [1] [%],%Inh [2] [%],%Inh [3] [%],%Inh [4] [%],%Inh [5] [%],%Inh [6] [%],%Inh [7] [%],%Inh [8] [%],%Inh [9] [%],%Inh [10] [%]
Cn1cc(-c2ccc3c(c2)CCN3C(=O)Cc2cccc(F)c2)c2c(N)ncnc21 [GSK2603358],15,43,76,0,0,41,0,22,11,18
CCc1ccc(-c2ccc3c(c2)-c2c(cnn2C)S(=O)(=O)N3C)cc1,0,7,0,7,0,0,11,0,2,0
O=C(Nc1n[nH]c2cc(-c3ccoc3)ccc12)C1CC1 [SB-738481],0,0,0,0,0,0,0,0,0,0
CN(C)Cc1ccc(-c2ccc3c(Nc4ccc(Oc5ccccn5)cc4)ccnc3c2)o1 [GW567148],27,7,27,0,6,21,22,0,15,0
O=c1[nH]cc(-c2ccc(N3CCOCC3)cc2)c2sc(-c3cn[nH]c3)cc12 [GSK2276055],0,11,34,0,24,0,0,9,0,24
Nc1ncc(-c2ccc3nccc(-c4ccncc4)c3c2)cc1S(=O)(=O)N1CCOCC1 [GSK1627798],21,9,11,15,35,31,73,16,11,3
CC(C)(C)c1ccc2nccc(Nc3cccc(O)c3)c2c1 [GW856795],31,0,0,0,0,0,0,0,19,0
Cl.Cl.NCC(NC(=O)c1cc(-c2ccccc2)c(-c2ccnc3[nH]ccc23)s1)c1ccccc1 (stereo not drawn) [GSK1321561],1,3,0,0,12,40,15,0,11,29
CCn1c(-c2nonc2N)nc2c(C#CC(C)(C)O)ncc(OCCCCN)c21.O=C(O)C(F)(F)F.O=C(O)C(F)(F)F [GSK507274],24,43,33,0,0,26,0,20,15,21
CC(C)c1nc(-c2cccc(NS(=O)(=O)c3c(F)cccc3F)c2F)c(-c2ccnc(Nc3ccc(N4CCOCC4)nc3)n2)s1 [GSK2008607],0,4,85,4,4,17,16,10,97.4,1
Cl.NC(=O)c1cccc(Nc2nccc(Nc3ccc(Oc4c(Cl)cccc4Cl)c(Cl)c3)n2)c1 [GW659009],0,0,0,0,0,0,90,0,98.7,9
CSc1cccc2c(-c3ccncn3)c(-c3ccc(F)cc3)nn12 [GW514786],0,0,5,3,10,10,24,0,10,1
Fc1ccc(-c2ncn(C3CCNCC3)c2-c2ccnc(Oc3ccc(-c4ccccc4)cc3)n2)cc1 [SB-245391],32,32,0,37,22,11,0,0,0,10
CN(C)S(=O)(=O)c1cc(-c2ccc3nccc(-c4cccc(S(N)(=O)=O)c4)c3c2)cnc1N [GSK1669921],0,0,0,24,42,0,29,9,16,12
NCCCC(NC(=O)c1cc(Br)c(-c2ccnc3[nH]ccc23)s1)c1ccccc1.O=C(O)C(F)(F)F.O=C(O)C(F)(F)F (stereo not drawn) [GSK1287544],48,58,0,1,0,94.8,0,7,12,72
O=C(Nc1cccc(-c2nn3ccccc3c2-c2ccnc(Nc3cccc(C(F)(F)F)c3)n2)c1)c1c(F)cccc1F [GSK292658],0,3,1,12,16,0,0,12,6,0
Cc1ccc(S(=O)(=O)Nc2ccc(Nc3nccc(Nc4cccc5[nH]ncc45)n3)cc2)cc1 [GSK581271],10,3,0,0,0,29,62,43,29,44
Cl.Cl.NCC(NCc1ccc(-c2ccnc3[nH]ccc23)s1)c1ccccc1 (stereo not drawn) [GSK1321565],68,74,39,0,0,71,20,7,13,29
Cl.c1ccc(-c2ccc3c(Nc4ccc5[nH]ccc5c4)ccnc3c2)nc1 [GW440138],17,8,19,0,0,28,0,3,0,12
O=C(Nc1ccccc1F)NC1CCN(c2ccnc(Nc3ccc(F)cc3)n2)CC1 [GSK1379800],0,0,22,0,0,24,21,5,0,20
Cl.c1ccc(-c2ccc3c(Nc4ccc5[nH]ncc5c4)ccnc3c2)nc1 [GW440137],10,15,17,0,15,18,26,12,7,26

SMILES,%Inh [1] [%],%Inh [2] [%],%Inh [3] [%],%Inh [4] [%],%Inh [5] [%],%Inh [6] [%],%Inh [7] [%],%Inh [8] [%],%Inh [9] [%],%Inh [10] [%]
Cn1cc(-c2[nH]c3cc(NC(=O)[C@H](N)C4CCCCC4)cc4c3c2C=NNC4=O)cn1,15,10,73,4,0,77,20,93.3,34,61
COc1cc(Nc2nccc(N3CCC(NC(=O)c4cc5ccccc5s4)C3)n2)cc(OC)c1OC (stereo not drawn) [GSK1379760],0,0,6,4,5,18,85,4,5,8
CCS(=O)(=O)c1ccc(OC)c(Nc2nccc(-c3c(-c4cccc(NC(=O)c5c(F)cccc5F)c4)nn4ncccc34)n2)c1 [GSK326180],27,27,13,21,45,28,1,29,5,20
Cc1ccc(C(=O)Nc2ccc(Nc3ccnc4cc(-c5nccs5)ccc34)cc2O)cc1.Cl [GW494702],20,7,0,1,100,22,2,5,0,0
Oc1cc(Nc2ccnc3cc(I)ccc23)ccc1F [GW552771],31,19,0,0,0,50,25,11,0,4
COc1cc2c(cc1OCCN1CCNCC1)ncc1c3ccc(C#N)cc3[nH]c21,46,32,61,3,0,95.7,88,99.7,23,0
COc1ccc(-c2coc3ccc(-c4nnc(SCc5ccc(OC)c(C(F)(F)F)c5)o4)cc23)cc1,25,6,22,0,25,10,4,14,25,0
CC(=O)Nc1nc2cnc(Nc3cc(NC(=O)c4cccc(C5(C#N)CC5)c4Cl)ccc3C)nc2s1,7,6,0,0,0,10,24,21,0,17
Cn1cc(-c2ccc3c(c2)CCN3C(=O)Cc2cccc(Cl)c2)c2c(N)ncnc21 [GSK2606590],22,57,78,16,9,0,22,0,19,18
CCn1c(-c2nonc2N)nc2c(C#CC(C)(C)O)nc(OC[C@H](N)c3ccccc3)cc21 [GSK943949],0,0,13,0,0,0,0,8,0,19
COc1cccc(-c2ccc3c(NC(=O)C4CC4)n[nH]c3n2)c1 [SB-710903],50,26,52,0,0,57,0,27,6,9
COc1ccc(CNC(=O)NC2CCN(c3ccnc(Nc4ccc(F)cc4)n3)CC2)cc1 [GSK1379788],1,0,11,0,0,17,24,0,0,11
Cl.Cl.NCC(C(=O)Nc1cc(Br)c(-c2ccnc3[nH]ccc23)s1)c1ccccc1 (stereo not drawn) [GSK1269851],44,34,0,0,0,81,34,26,12,2
CN1CCN(Cc2cccc(-c3ccc4c(Nc5ccc(Oc6ccccc6)cc5)ccnc4c3)c2)CC1 [GW578342],5,0,12,6,0,13,0,0,9,21
COc1cc(Nc2ncc3c(C)nc(-c4cc5ccccc5[nH]4)n3n2)cc(OC)c1OC [GW869516],0,0,0,53,4,2,20,0,43,0
O=C(NC1CCN(c2ccnc(Nc3ccc(F)cc3)n2)C1)c1cc2ccccc2s1 (stereo not drawn) [GSK1379716],21,0,15,0,70,32,11,17,21,29
C[C@@H](Oc1cc(-n2cnc3cc(-c4ccnc(NCCS(C)(=O)=O)c4)ccc32)sc1C(N)=O)c1ccccc1Cl [GSK907232],2,15,0,2,0,36,0,13,21,0
Cc1ccc(C(=O)N2CC[C@@H](O)C2)cc1-n1c(C)cc(OCc2ccc(F)cc2F)c(Br)c1=O,0,0,0,0,0,0,0,0,0,0
CN1CCN(CCCNc2nccc(-c3c(-c4ccc(F)cc4)nn4cc(C(F)(F)F)ccc34)n2)CC1 [GW621581],35,23,0,0,0,0,0,7,0,0
O=C(Nc1n[nH]c2nc(-c3ccc(O)cc3)ccc12)C1CC1 [SB-710363],0,0,7,0,0,0,0,0,0,6
CC(=O)N1CCN(c2ccc(Nc3nccc(-c4sc(C(C)C)nc4-c4cccc(NS(=O)(=O)c5cccc(Cl)c5)c4)n3)cn2)CC1 [GSK1660437],0,0,20,25,8,0,0,0,20,0

SMILES,%Inh [1] [%],%Inh [2] [%],%Inh [3] [%],%Inh [4] [%],%Inh [5] [%],%Inh [6] [%],%Inh [7] [%],%Inh [8] [%],%Inh [9] [%],%Inh [10] [%]
O=C(Nc1cccc(-c2nn3ncccc3c2-c2ccnc(Nc3ccccc3)n2)c1)c1c(F)cccc1F [GSK198271],0,0,0,0,28,0,0,11,12,5
COC(=O)Nc1nc2ccc(Oc3ccc(NC(=O)Nc4cc(C(F)(F)F)ccc4F)cc3)cc2n1C.Cl [GW692089],77,18,0,0,0,18,0,0,0,3
CNC(=O)c1ccccc1Nc1nc(Nc2ccc(N3CCOCC3)cc2)ncc1Cl.Cl [GSK1576028],85,78,74,98.6,95.5,100,99.7,99.6,99.9,97.6
COc1cccc(C2=C(Nc3ccc(Cl)c(C(=O)O)c3)C(=O)NC2=O)c1 [SB-390769],100,100,91.1,8,100,48,0,31,14,100
Cc1occc1-c1ncc(OC[C@@H](N)Cc2c[nH]c3ccccc23)cc1-c1ccc2[nH]nc(C)c2c1.O=C(O)C(F)(F)F [GSK682037],0,0,0,9,9,0,0,0,12,0
O=C(O)C(F)(F)F.O=C(O)C(F)(F)F.O=c1[nH]ccc2nc(N[C@@H]3CCCNC3)nc(Nc3ccc(S(=O)(=O)N4CCOCC4)cc3)c12 [GSK2177277],100,98.1,75,99.2,97.6,99.6,22,83,86,99
Nc1n[nH]c2cnc(-c3ccccc3)cc12 [SB-642124],55,64,13,100,0,49,3,32,13,37
c1ccc(-c2n[nH]cc2Nc2ccnc3ccccc23)nc1 [GW694077],92.1,81,0,0,0,85,90.9,47,14,0
Cc1cccc(Nc2nc(N[C@H]3CCNC3)ncc2C(N)=O)c1.Cl [GSK2197149],35,12,13,0,16,21,1,76,21,0
COc1cc(Nc2nccc(-c3c(-c4cccc(NC(=O)c5c(F)cccc5F)c4)nn4ncccc34)n2)cc(OC)c1OC [GSK327238],0,0,23,93,64,0,74,0,5,17
COc1cccc(NC(=O)NC2CCN(c3ccnc(Nc4cc(OC)c(OC)c(OC)c4)n3)C2)c1 (stereo not drawn) [GSK1379763],0,6,12,0,0,73,86,27,25,0
COCCOCCOc1cc2ncc3c4ccc(C#N)cc4[nH]c3c2cc1OC,30,30,60,0,0,96,75,99.9,39,0
FC(F)(F)c1ccc(/C=C/c2cncnc2Nc2ccc3[nH]c(Cc4ccccc4)nc3c2)cc1 [GW709199],0,0,0,0,0,2,3,0,6,10
COc1cccc(C(=O)Nc2cccc(Oc3ccc4nc(NC(=O)C5CC5)cn4n3)c2)c1,0,2,0,0,0,0,37,0,20,15
Clc1ccc(-c2nn3ncccc3c2-c2ccnc(Nc3ccc4c(c3)OCCO4)n2)cc1 [GW829116],0,0,17,0,0,0,0,0,0,0
Cc1ccc(F)c(C(=O)Nc2cccc(-c3nn4ccccc4c3-c3ccnc(Nc4cccc(F)c4)n3)c2)c1F [GSK361061],0,0,22,26,25,0,17,3,43,9
O=C(Nc1cccc(-c2nn3ccccc3c2-c2ccnc(Nc3cccc(F)c3)n2)c1)c1c(F)ccc(F)c1Cl [GSK357952],0,0,65,19,8,83,0,84,12,0
Nc1ncnc2c1nc(-c1ccccc1)n2-c1ccccc1 [SKF-97293],50,44,12,16,7,39,40,10,8,0
CCCCc1nn2ncccc2c1-c1ccnc(Nc2ccc(N3CCN(C)CC3)cc2)n1 [GW684941],41,23,16,21,36,94.9,79,43,5,0
COc1cc(Nc2nccc(-c3c(-c4cccc(NC(=O)c5c(F)cccc5F)c4)nn4ccccc34)n2)cc(OC)c1OC [GSK323521],0,25,65,13,13,10,22,0,13,5
CN(c1ccc(NC(=O)Nc2cc(C(F)(F)F)ccc2F)cc1)c1ccnc(Nc2ccc(S(N)(=O)=O)cc2)n1 [GW809893],82,44,7,13,15,49,51,6,59,95.3
